# According to paper PMC11066047:
# Legend:
# [1] = target: Eukaryotic translation initiation factor 3 subunit A (UniProt P38249); assay: cross-link between two proteins; cross-linking mass spectrometry
# Histone H3 = Histone H3 (UniProt P61830); assay: as above
# [2] = target: Nucleolar complex protein 14 (UniProt Q99207); assay: cross-link between two proteins
# [3] = target: Something about silencing protein 10 (UniProt Q12136); assay: cross-link between two proteins
# [4] = target: Small ribosomal subunit protein bS1m (UniProt Q02950); assay: cross-link between two proteins; cross-linking mass spectrometry
# [5] = target: Small ribosomal subunit protein uS8m (UniProt Q03799); assay: as above
# Sequence of Eukaryotic translation initiation factor 3 subunit A (P38249 whole entry): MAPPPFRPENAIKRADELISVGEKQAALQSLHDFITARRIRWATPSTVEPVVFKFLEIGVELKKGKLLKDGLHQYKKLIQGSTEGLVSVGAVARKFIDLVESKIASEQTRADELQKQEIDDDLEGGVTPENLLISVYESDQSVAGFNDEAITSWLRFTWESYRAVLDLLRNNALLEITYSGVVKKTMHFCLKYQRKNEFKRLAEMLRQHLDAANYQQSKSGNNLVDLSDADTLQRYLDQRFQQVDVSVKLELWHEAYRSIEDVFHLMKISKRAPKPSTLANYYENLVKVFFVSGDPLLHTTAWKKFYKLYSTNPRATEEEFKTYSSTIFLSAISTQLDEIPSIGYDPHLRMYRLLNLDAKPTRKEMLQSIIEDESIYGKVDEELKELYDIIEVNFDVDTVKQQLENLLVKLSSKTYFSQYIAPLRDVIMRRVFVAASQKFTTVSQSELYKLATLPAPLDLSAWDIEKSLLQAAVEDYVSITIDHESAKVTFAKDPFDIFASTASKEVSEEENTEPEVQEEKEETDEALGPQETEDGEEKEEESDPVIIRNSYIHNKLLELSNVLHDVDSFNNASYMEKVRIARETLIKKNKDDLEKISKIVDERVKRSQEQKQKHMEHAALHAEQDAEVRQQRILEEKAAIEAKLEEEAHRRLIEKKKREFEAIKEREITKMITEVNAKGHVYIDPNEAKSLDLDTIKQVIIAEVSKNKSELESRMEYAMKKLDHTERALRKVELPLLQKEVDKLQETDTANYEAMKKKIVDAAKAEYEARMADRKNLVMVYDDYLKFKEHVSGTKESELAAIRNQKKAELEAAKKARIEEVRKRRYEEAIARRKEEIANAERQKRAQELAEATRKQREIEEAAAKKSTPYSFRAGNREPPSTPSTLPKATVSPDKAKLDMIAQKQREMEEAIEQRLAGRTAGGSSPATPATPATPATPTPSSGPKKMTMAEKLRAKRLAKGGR
substance,measurement,setting,value
"Eukaryotic translation initiation factor 3 subunit B, P06103",listed as a hit,[1],yes
"Histone H4, P02309",listed as a hit,Histone H3,yes
"Ribosomal RNA small subunit methyltransferase NEP1, Q06287",listed as a hit,[2],yes
same,listed as a hit,[3],yes
"Small ribosomal subunit protein bS18m, P40033",listed as a hit,[4],yes
"Small ribosomal subunit protein mS23, P40496",listed as a hit,[5],yes
